A short description of experiment [1]: qHTS assay to test for compound auto fluorescence at 535 nm (green) in HEK293 cells (AID 720680).
Experiment [2] in a line: qHTS assay to test for compound auto fluorescence at 460 nm (blue) in HEK293 cell free culture (AID 720681). Further: potency means the concentration at half of the fitted maximal effect. Put shortly: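 Blue fluorescence (Ex 405/Em 460 nm, triamterene-equivalent) was read immediately after pin transfer of compound or DMSO into medium (DMEM, 10% FBS) without cells.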
(In general: In qHTS, concentration-response curves come from the screen itself.)

A short description of experiment [3]: qHTS assay to test for compound auto fluorescence at 535 nm (green) in HEK293 cell free culture (AID 720682). The method in brief: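 Green-channel intensity (Ex/Em 485/535 nm) was recorded from compound-treated wells containing only DMEM with 10% FBS. Fluorescein provided the equivalency standard.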
A short description of experiment [4]: qHTS assay to test for compound auto fluorescence at 590 nm (red) in HEK293 cell free culture (AID 720683). The method in brief: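 Red-channel autofluorescence of compounds in culture medium (DMEM, 10% FBS), no cells, measured at 540/590 nm. Rose Bengal sodium is the reference fluorophore for equivalence.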
Experiment [5] can be described thus: qHTS assay to test for compound auto fluorescence at 590 nm (red) in HepG2 cell free culture (AID 720684). The method in brief:
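Plate contents were MEM with 10% FBS plus test compound or DMSO, no cells. Fluorescence was recorded with 540 nm excitation and 590 nm emission.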

Experiment [6] is described as follows: qHTS assay to test for compound auto fluorescence at 460 nm (blue) in HepG2 cell free culture (AID 720685). Further: potency means the concentration at half of the fitted maximal effect. Put shortly: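 Compound (23 nL) or DMSO pinned into cell-free MEM with 10% FBS; blue fluorescence read at 405/460 nm excitation/emission, expressed as auto-fluorescence equivalency to triamterene.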
Experiment [7] can be described thus: qHTS assay to test for compound auto fluorescence at 535 nm (green) in HepG2 cell free culture (AID 720686).
Experiment [8] is described as follows: qHTS assay to test for compound auto fluorescence at 460 nm (blue) in HepG2 cells (AID 720687). Further: potency means the concentration at half of the fitted maximal effect. Put shortly: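 Blue-channel autofluorescence (Ex/Em 405/460 nm, triamterene-equivalent) was measured after 1 hr compound exposure at 37 C, 5% CO2. Cells were HepG2, plated overnight at 37 C in MEM plus 10% FBS.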
Experiment [9] addresses Glucocorticoid receptor (Homo sapiens) (UniProt P04150). Nature of the experiment: qHTS assay to identify small molecule agonists of the glucocorticoid receptor (GR) signaling pathway (AID 720691; active means well fitted activation curve with a large enough effect in the signal ratio in the repeat runs, not every such curve was filed as active; the % refers to the signal ratio). The method in brief: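 qHTS in GR-bla HeLa cells: 4 h settling at 37 C/5% CO2, 18 h compound incubation at 37 C, 2 h LiveBLAzer B/G FRET substrate at room temperature, fluorescence intensity measured.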

The nature of experiment [10]: qHTS assay to identify small molecule antagonists of the glucocorticoid receptor (GR) signaling pathway - cell viability counter screen (AID 720693). Further: nearly all actives have a fitted effect of over 55% in size.
Experiment [11] can be described thus: qHTS assay for identifying genotoxic compounds that show differential cytotoxicity against isogenic chicken DT40 cell lines with known DNA damage response pathways - Rev3 mutant cell line (AID 743014). Further: nearly all actives have a fitted effect of over 55% in size. Further: potency means the concentration at half of the fitted maximal effect.
Experiment [12] in a line: qHTS assay for identifying genotoxic compounds that show differential cytotoxicity against isogenic chicken DT40 cell lines with known DNA damage response pathways - Rad54/Ku70 mutant cell line (AID 743015). Further: nearly all actives have a fitted effect of over 60% in size. Further: potency means the concentration at half of the fitted maximal effect.
Experiment [13] is described as follows: qHTS assay to identify small molecule antagonists of the androgen receptor (AR) signaling pathway - cell viability counter screen (AID 743033; further: nearly all actives have a fitted effect of over 45% in size).
Experiment [14] deals with Androgen receptor (Homo sapiens) (UniProt P10275). In words: qHTS assay to identify small molecule agonists of the androgen receptor (AR) signaling pathway (AID 743036; active means well fitted activation curve with a large enough effect in the signal ratio in the repeat runs, with a control signal flat, not every such curve was filed as active; the % refers to the signal ratio). The method in brief: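 Cell-based FRET reporter assay: HEK293 line with a UAS-beta-lactamase construct, compounds added in DMSO, 16 h exposure at 37C, then 2 h substrate step at room temperature and fluorescence intensity read.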
Sequence of Androgen receptor (Homo sapiens) (P10275 whole entry, looked up): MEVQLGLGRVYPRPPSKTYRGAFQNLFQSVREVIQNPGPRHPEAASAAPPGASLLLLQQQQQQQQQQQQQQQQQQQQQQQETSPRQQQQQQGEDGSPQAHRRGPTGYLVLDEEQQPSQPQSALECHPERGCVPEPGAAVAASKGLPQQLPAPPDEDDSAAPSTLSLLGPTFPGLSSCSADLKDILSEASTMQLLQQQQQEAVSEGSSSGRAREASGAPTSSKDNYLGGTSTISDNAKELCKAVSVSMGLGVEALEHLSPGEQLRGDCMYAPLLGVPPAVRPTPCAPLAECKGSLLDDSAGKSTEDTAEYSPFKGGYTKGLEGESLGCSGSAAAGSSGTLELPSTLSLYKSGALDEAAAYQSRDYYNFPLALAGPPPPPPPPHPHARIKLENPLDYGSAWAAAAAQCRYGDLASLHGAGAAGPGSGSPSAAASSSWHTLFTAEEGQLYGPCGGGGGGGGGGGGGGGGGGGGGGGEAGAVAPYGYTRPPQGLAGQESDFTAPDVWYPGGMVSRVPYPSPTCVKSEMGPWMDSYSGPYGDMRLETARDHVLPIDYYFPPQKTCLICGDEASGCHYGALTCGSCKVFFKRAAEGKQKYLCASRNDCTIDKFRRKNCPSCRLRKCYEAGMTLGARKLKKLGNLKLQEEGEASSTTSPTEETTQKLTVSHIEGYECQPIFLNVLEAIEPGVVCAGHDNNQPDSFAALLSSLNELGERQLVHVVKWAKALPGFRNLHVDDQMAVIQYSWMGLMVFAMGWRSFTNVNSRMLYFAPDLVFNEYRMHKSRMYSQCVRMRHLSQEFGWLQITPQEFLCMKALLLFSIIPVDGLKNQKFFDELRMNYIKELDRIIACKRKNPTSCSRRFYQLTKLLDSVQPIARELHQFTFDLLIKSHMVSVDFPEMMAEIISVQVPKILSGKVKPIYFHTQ

The nature of experiment [15]: qHTS assay to identify small molecule antagonists of the androgen receptor (AR) signaling pathway using the MDA cell line - cell viability counter screen (AID 743041; further: nearly all actives have a fitted effect of over 45% in size). Put shortly: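 R1881-driven MDA-kb2 AR-luc cells, 3,000/well, were dosed with library compounds for 16 h; cell health came from CellTiter-Fluor fluorescence in the reporter wells.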
The target of experiment [16] is Androgen receptor (Homo sapiens) (UniProt P10275). In words: qHTS assay to identify small molecule antagonists of the androgen receptor (AR) signaling pathway using the MDA cell line (AID 743042; further: nearly all actives have a fitted effect of over 55% in size). Put shortly: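 Antagonist mode: compounds plus R1881 agonist added to MDA-kb2 AR-luc cells, incubated 16 h at 37C. Luciferase reporter luminescence quantified, with multiplexed CellTiter-Fluor readout for cell viability.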

A short description of experiment [17]: qHTS assay for identifying genotoxic compounds that show differential cytotoxicity against isogenic chicken DT40 cell lines with known DNA damage response pathways - wild type cell line (AID 743012). Further: nearly all actives have a fitted effect of over 60% in size. Further: potency means the concentration at half of the fitted maximal effect. The method in brief:
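First, wild type DT40 cells were plated at 300 per well and equilibrated about 0.5 h at 37 C/5% CO2. Next, compounds in DMSO were added and exposure lasted 40 h. Finally, CellTiter-Glo was added for 30 min at room temperature and luminescence recorded.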

Experiment [18] addresses Androgen receptor (Homo sapiens) (UniProt P10275). Nature of the experiment: qHTS assay to identify small molecule agonists of the androgen receptor (AR) signaling pathway using the MDA cell line (AID 743040; further: nearly all actives have a fitted effect of over 20% in size). The method in brief:
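After a 5 h incubation at 37C and 0% CO2, MDA-kb2 reporter cells were dosed with compounds in DMSO and kept 16 h under the same conditions. Luciferase activity was then read as luminescence with ONE-Glo.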

Experiment [19] in a line: qHTS assay to identify small molecule antagonists of the thyroid receptor (TR) signaling pathway - cell viability counter screen (AID 743064). Further: nearly all actives have a fitted effect of over 50% in size. The method in brief: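 In rat pituitary GH3.TRE-Luc reporter cells co-exposed to compound and 1 nM T3 for 23.5 h, cytotoxicity was assessed with CellTiter-Fluor in the same wells, read by fluorescence.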

Unmarked numbers belong to inactive results. Records with an inconclusive call do not appear. Calls of active or inactive are those of the source. Unless noted, the call rests on the fitted dose curve; in most records, active means well fitted curve in the direction sought with a large enough effect in the repeat runs; inconclusive means weak or mixed curves; inactive means no such curve, though single readings can be large; an effect the other way counts as inactive or inconclusive.
On the % scale 0 is the no-effect control and ±100 the full control effect; tags describe the fitted curve by direction and shape or compound fluorescence and quenching.

Sequence of Glucocorticoid receptor (Homo sapiens) (P04150 whole entry, looked up): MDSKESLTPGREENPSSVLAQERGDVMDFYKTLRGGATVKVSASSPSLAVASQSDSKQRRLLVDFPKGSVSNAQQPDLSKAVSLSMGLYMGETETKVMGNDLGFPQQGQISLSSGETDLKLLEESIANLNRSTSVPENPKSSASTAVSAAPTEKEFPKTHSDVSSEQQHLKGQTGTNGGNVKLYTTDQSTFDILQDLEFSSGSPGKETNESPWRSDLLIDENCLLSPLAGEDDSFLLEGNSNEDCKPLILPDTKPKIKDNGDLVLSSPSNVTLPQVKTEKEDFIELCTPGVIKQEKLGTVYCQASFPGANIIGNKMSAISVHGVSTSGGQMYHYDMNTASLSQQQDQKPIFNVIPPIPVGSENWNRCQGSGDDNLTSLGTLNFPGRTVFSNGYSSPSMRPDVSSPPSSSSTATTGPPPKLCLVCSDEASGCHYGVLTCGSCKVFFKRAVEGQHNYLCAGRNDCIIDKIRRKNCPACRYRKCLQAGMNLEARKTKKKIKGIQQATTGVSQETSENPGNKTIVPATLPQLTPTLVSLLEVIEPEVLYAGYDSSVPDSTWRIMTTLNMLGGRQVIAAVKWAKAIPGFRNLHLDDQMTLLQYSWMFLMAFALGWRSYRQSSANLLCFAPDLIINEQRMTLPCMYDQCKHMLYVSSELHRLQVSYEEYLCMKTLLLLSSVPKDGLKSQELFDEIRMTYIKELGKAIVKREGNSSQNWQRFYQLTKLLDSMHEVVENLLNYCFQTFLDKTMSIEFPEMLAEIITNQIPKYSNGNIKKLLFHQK

In the case of `N#C/C(=C1\SCC(c2ccccc2Cl)S1)n1ccnc1` (configuration not stated), the outcome in [1], in experiment [3], in [4], in experiment [5] and in experiment [7] was inactive. In addition, the Potency result in [2], in [6], in experiment [8], in experiment [9], in experiment [10] and in [13] was “inactive” in each case. Besides, the Potency entry in experiment [14], in [15] and in [16] was “inactive” in each case. Moreover, the results for the Potency in experiment [11] and in experiment [12] were 26.6 µM (active) and 29.8 µM (active), respectively.

For `CCCCCCCCCCOS(=O)(=O)O`, the outcome in experiment [1], in [3], in experiment [4], in [5] and in [7] was inactive. Also, the Potency entry in [2], in [6], in experiment [8], in experiment [10], in [17] and in experiment [11] was “inactive” throughout. Moreover, the Potency result in experiment [12], in experiment [13] and in experiment [15] was “inactive” in each case.

For the molecule `CCC(C)(C)C1CCC(O)CC1` (configuration not stated), the outcome in experiment [1], in [3], in experiment [4], in experiment [5] and in experiment [7] was inactive. For the same molecule, the Potency entry in experiment [2], in experiment [6], in [8], in experiment [10], in experiment [17] and in experiment [12] was “inactive” each time. Also, the Potency result in experiment [13] and in [15] was “inactive” in each case.

`C[N+](C)(C)CCOC(N)=O`: the molecule was classed as inactive in experiment [1], in experiment [3], in experiment [4], in experiment [5] and in experiment [7]. Also, the Potency entry in experiment [2], in experiment [6], in [8], in [10], in experiment [17] and in experiment [12] was “inactive” throughout. For the same molecule, the Potency result in experiment [13], in [14], in experiment [18], in experiment [16] and in experiment [19] was “inactive” in each case.

`CCc1c2c(nc3ccc(OC(=O)N4CCC(N5CCCCC5)CC4)cc13)-c1cc3c(c(=O)n1C2)COC(=O)[C@]3(O)CC`: the result in [1], in [3], in [4], in [5] and in experiment [7] was inactive. Further, the Potency in experiment [2] is 12.6 µM (active); in [6], 12.6 µM [fluorescent] (active); in experiment [8] it was 15.8 µM [fluorescent] (active); in experiment [17] it was 5.96 µM (active); in [11], 5.96 µM (active); in [12], 4.22 µM (active). The Potency result in experiment [10] and in experiment [15] was “inactive” throughout.

Take `O=S1OCCO1`: the outcome in [1], in experiment [3], in experiment [4], in [5] and in experiment [7] was inactive. Moreover, the Potency result in experiment [2], in [6], in experiment [8], in experiment [10], in experiment [17] and in experiment [11] was “inactive” throughout. Further, the Potency result in experiment [12], in experiment [13], in experiment [15] and in experiment [19] was “inactive” in each case.

On to `C=CCCCCCCCCCCCCCCCC`, for which the fluorescence, % of fluorescein in experiment [1] is 0.013% [at 3.72 µM]. In addition, the fluorescence, % of fluorescent control in experiment [2] is -0.189% [at 3.72 µM]; in [4] it was -0.0981% [at 3.72 µM]; in [6], -0.0068% [at 3.72 µM]; in experiment [8] it was 0.0871% [at 3.72 µM]. Further, the activity change in experiment [3] is -0.098% [at 3.72 µM]. For the same molecule, the fluorescence, % of Rose Bengal in [5] is 0.0296% [at 3.72 µM]. Moreover, the fluorescence, % of fluorescein control in [7] is -0.0312% [at 3.72 µM]. The viability change, negative = cytotoxic in [10] was -0.145% [at 7.04 µM]; in experiment [15], -4.7% [at 8.47 µM]. Also, the activity change, negative = cytotoxicity is -12.1% [at 8.52 µM] in [17], -0.283% [at 8.55 µM] in experiment [12] and 0.86% [at 7.04 µM] in experiment [13]. In experiment [11], the activity, negative = cytotoxicity is 2.07% [at 8.53 µM]. Moreover, the activity change, negative = cytotoxic in experiment [19] was -9.44% [at 8.44 µM].
